GLD-1 RNA inh – GLD-1/TGE RNA complex disruptors, primary screen, biochemical, fluorescence polarization; Female germline-specific tumor suppressor gld-1 (Caenorhabditis elegans), Q17339; purified GLD-1 + fluorescein TGE RNA; inhibition, % at 5.96 µM; 0.44% of 320,000 active; AID 2280, 2010;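 active means percent inhibition above a per-plate cutoff, the plate mean of test compounds plus 3 SD, cut at about 30% in these data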;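 further: 0% = DMSO wells with GLD-1 and probe and 100% = wells lacking GLD-1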
Target sequence (Q17339 whole entry, looked up): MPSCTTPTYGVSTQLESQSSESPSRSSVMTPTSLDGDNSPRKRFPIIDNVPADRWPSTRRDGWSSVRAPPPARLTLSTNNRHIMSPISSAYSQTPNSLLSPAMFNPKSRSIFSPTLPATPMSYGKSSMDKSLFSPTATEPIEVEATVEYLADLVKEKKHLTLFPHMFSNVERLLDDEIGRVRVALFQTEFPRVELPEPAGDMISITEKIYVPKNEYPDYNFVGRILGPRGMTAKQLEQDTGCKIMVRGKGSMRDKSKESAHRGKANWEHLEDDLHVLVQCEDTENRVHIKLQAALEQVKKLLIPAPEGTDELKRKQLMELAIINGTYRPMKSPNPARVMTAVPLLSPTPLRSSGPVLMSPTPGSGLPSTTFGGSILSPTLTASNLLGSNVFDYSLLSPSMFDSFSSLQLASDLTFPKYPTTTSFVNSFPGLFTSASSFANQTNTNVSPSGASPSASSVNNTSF
EBV gp42 block – Epstein-Barr virus gp42 inhibitors, primary screen, biochemical, uHTS, fluorescence polarization; Glycoprotein 42 (Epstein-Barr virus (strain AG876)), Q1HVG2; Fluorescence polarization binding assay, mP read-out; inhibition, % (tested at 21.74 µM); 0.42% of 220,000 active; in the data active means inhibition above about 50%
Target sequence (Q1HVG2 whole entry, looked up): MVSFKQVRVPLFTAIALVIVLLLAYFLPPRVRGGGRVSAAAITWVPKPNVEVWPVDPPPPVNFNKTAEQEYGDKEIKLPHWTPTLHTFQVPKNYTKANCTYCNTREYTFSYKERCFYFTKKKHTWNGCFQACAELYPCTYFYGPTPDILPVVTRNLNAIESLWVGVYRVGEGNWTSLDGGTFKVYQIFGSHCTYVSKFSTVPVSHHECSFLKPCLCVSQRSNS
MCL1 BIM primary – inhibitors of MCL1 binding to BIM-BH3, primary screen, biochemical, fluorescence polarization | Induced myeloid leukemia cell differentiation protein Mcl-1 (Homo sapiens), Q07820 | 0.68% of 320,000 active | GST-MCL1 / FITC-Bim-BH3 fluorescence polarization | inhibition, % at 10.9 µM | AID 2057, 2009;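 active means inhibition above the mean inhibition of all tested compounds plus 3 SD, set per campaign, cut at about 40% in these data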;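 further: 0% = DMSO wells and 100% = unlabeled Bim-BH3 peptide control; higher means more loss of mP so more displacement of Bim peptide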
MEX-5 binding – MEX-5 zinc finger RNA-binding disruptors – biochemical, C. elegans, fluorescence polarization, MLPCN library, primary screen | Zinc finger protein mex-5 (Caenorhabditis elegans), Q9XUB2 | MEX-5/FITC-TCR2 RNA binding; stronger effect = lower value | AID 1832, 2009 | 0.38% of 300,000 active | activity score (negative = inhibition of binding), % at 10 µM;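 active means inhibition past about -25% in most replicates, and total fluorescence under double the plate's negative control median, limit read from the data; inconclusive means replicates evenly split on the limit, or fluorescence at least double controls; inactive means too little inhibition in most replicates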;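 further: 0% = DMSO and -100% = 5 µM competing unlabeled TCR2 RNA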
eLon inh – inhibitors of E. coli Lon protease, primary screen, biochemical, fluorescence polarization. P0A9M0. purified E. coli Lon protease. inhibition, % at 7.94 µM. 0.42% of 360,000 active; in the data active means inhibition above about 13%, passing the limit was not always enough;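 further: 0% = enzyme with probe and DMSO and 100% = no enzyme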
BCLXL inh – inhibitors of human Bcl-xL, primary screen, biochemical, fluorescence polarization, HTS; inhibition, % at 10.9 µM; Bcl-2-like protein 1 (Homo sapiens), Q07817; GST-Bcl-xL / FITC-Bim BH3 peptide fluorescence polarization; 0.7% of 320,000 active; AID 2129, 2009;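 active means inhibition above the mean of all tested compounds plus 3 SD, cutoff set per campaign, cut at about 30% in these data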;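 further: 0% = DMSO wells and 100% = unlabeled Bim-BH3 peptide competitor; inhibitors lower millipolarization by displacing the labeled peptide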
Numbers without * were called inactive; i = inactive; ? = inconclusive; / = no result shown; + = active, no number. An excerpt weighted towards active compounds, which were near 1.5% of everything screened.

SMILES	GLD-1 RNA inh	EBV gp42 block	MCL1 BIM primary	MEX-5 binding	eLon inh	BCLXL inh
COc1ccc(NC(=O)CSc2ccc3c4c(cccc24)C(=O)c2ccccc2-3)cc1	-17.1	133.0*	-6.3	-18.7	-36.2	15.0
COc1ccc(-c2c(C#N)c(N)nc3sc(C(=O)c4ccccc4)c(N)c23)cc1	-0.3	81.2*	6.8	-2.6	-8.3	4.0
Cc1ccc(-c2nc(CS(=O)(=O)CC(=O)Nc3cc(F)ccc3F)c(C)o2)cc1	9.6	/	5.6	2.3	-0.8	12.4
Cc1ccc(C2=N/C(=C\c3c(C)nn(-c4ccccc4)c3N3CCCC3)C(=O)O2)cc1	-1.5	93.4*	1.4	-9.3	5.6	-4.4
O=C1N=c2ccc(Br)cc2=C1c1sc(=O)[nH]c1O	2.3	/	18.9	-26.2*	/	20.1
CCc1ccc(S(=O)(=O)Nc2cc(SCC(=O)O)c(O)c3ccccc23)cc1	-1.2	-10.2	28.2	-52.0*	8.0	25.1
CC1CC(C)CN(CC(=O)N2CCOCC2)C1 (stereo unspecified)	-4.2	3.2	-0.9	-3.7	-3.8	1.4
Cc1ncc(CO)c(/C=N/NC(=O)c2cc(Br)ccc2O)c1O	0.1	-16.0	19.7	-82.0*	-4.3	4.6
O=C(OCCN1C(=O)c2cccc3c(N4CCOCC4)ccc(c23)C1=O)c1cc(Cl)cc(Cl)c1	/	132.3*	/	/	/	/
Cc1ccc(S(=O)(=O)N2CCCOC2CNC(=O)C(=O)NCc2cccs2)cc1 (stereo unspecified)	6.1	-9.8	2.5	2.5	-6.1	0.5
CC(=O)NCCNc1ccc([N+](=O)[O-])cn1	5.5	-18.4	-0.9	-0.4	1.5	3.7
COC(=O)CCCC1=CC2=CC(=O)C(C)(OC(=O)c3cnc4ccccc4n3)C(=O)C2=CO1 (stereo unspecified)	93.8*	/	113.7*	-66.9*	/	95.0*
N=c1oc2c3c4c(cc2cc1C(=O)Nc1ccccc1)CCCN4CCC3	87.7*	-66.6	191.5*	?	5.7	165.1*
COc1ccc(CCn2c(=N)c(C(=O)NC3CCCCC3)cc3c(=O)n4ccccc4nc32)cc1	0.3	/	-2.2	-45.3*	-2.9	8.6
CCN(CC)c1ccc(/C=C2/C(=O)ON=C2C)cc1	-179.2	-295.2	-214.8	34.0	-258.9	-90.9
COC(=O)C1=C(C)NC(=O)CC1c1ccccc1 (stereo unspecified)	-2.3	5.7	8.2	0.4	-1.4	5.9
O=[N+]([O-])c1ccccc1/C=C/C=N/n1c(-c2ccc(Cl)cc2)n[nH]c1=S	2.9	85.8*	0.5	1.0	-13.6	-20.5
COc1ccc(C2COc3cc(O)ccc3C2)c(OC)c1O (stereo unspecified)	5.5	/	9.5	1.8	-5.0	3.9
Oc1cccc(/C=N/Nc2ncnc3c2ncn3Cc2ccccc2)c1	0.2	-5.7	0.4	-6.9	-0.1	4.2
CC(=O)c1ccccc1NS(=O)(=O)c1cccc2nsnc12	5.6	/	24.5	-3.6	-0.8	5.3
Cc1cc[n+](-c2[nH]c(=O)sc2/C=N/N=C(\[O-])c2ccncc2)cc1	19.8	/	49.3*	-23.2	12.5	38.1*
COc1ccc(-c2[nH]ncc2CNC(C)c2cn(C)nc2C)c(F)c1 (stereo unspecified)	7.8	-14.8	13.3	3.1	-0.7	67.9*
O=C(COC(=O)/C=C/c1ccccc1Cl)NC1CC1	/	/	/	/	-10.8	/
CCSc1nc2sc3c(c2c(=O)[nH]1)CCCC3	-12.3	65.8*	-0.6	0.9	-2.3	0.8
C=CCn1c(=O)/c(=C/c2ccc(C)o2)s/c1=C(/C#N)C(=O)c1ccccc1	-51.0	16.1	-50.3	-27.3*	-87.6	-40.4
SMILES	GLD-1 RNA inh	EBV gp42 block	MCL1 BIM primary	MEX-5 binding	eLon inh	BCLXL inh
CCN(CC(=O)NCc1cccs1)C(=O)c1ccc(S(=O)(=O)Nc2ccccc2)cc1	-2.1	/	2.2	0.0	-6.1	5.0
OCCCc1nc2n(n1)C(c1cccs1)C=C(c1ccccc1)N2 (stereo unspecified)	154.3*	142.0*	+	?	/	176.5*
COc1ccc(C(C)=O)c(OC(=O)c2ccco2)c1	2.0	12.8	2.8	-2.2	2.0	2.9
OCCCc1nc2n(n1)C(c1ccccc1Cl)C=C(c1cccs1)N2 (stereo unspecified)	30.3	24.7	41.8*	-15.3	-52.3	37.4*
Cc1ccc(/C=C2\CCC3=C2OC(N)=C(C#N)C3c2ccc(C)cc2)cc1 (stereo unspecified)	-68.6	57.8*	-52.7	-7.1	-353.1	-22.9
CC1(C)CC(=O)C=C(NNC(=O)c2ccccc2O)C1	52.7*	-16.9	16.5	-2.8	-4.7	15.9
COc1ccccc1Oc1ccc(NC(=O)c2ccc(Cl)cc2)cc1	-11.6	-5.4	1.2	-1.2	-11.3	1.9
CN1C[C@H]2CON(C)[C@H]2C[C@H]1c1cccc(-c2ccccc2)c1	/	/	/	/	5.0	/
Cc1nn(-c2ccccc2)c(N2CCCC2)c1/C=C1\N=C(c2ccc(F)cc2)OC1=O	-5.0	82.1*	-17.5	?	-5.5	1.3
O=C(NC(=S)NNS(=O)(=O)c1ccccc1)c1cccnc1	6.2	-0.3	4.8	?	17.2	5.7
CN(C)S(=O)(=O)n1cnc([C@@H]2[C@H]3C(=O)OC[C@@H]3C[C@@]23N=CN(Cc2ccccc2)C3=O)c1	2.4	/	-2.6	/	-0.6	5.1
Cc1nc2ccccc2nc1N1CCCCC1	/	-2.5	/	/	8.5	/
C=CCc1cccc2cc(C(=O)Nc3ccc(F)cc3)c(=O)oc12	-2.9	-9.2	8.0	2.7	3.8	3.0
O=C(C1=NN[C@@H]2C(=O)N(c3cccc(C(F)(F)F)c3)C(=O)[C@H]12)c1cnccn1	0.2	-3.3	2.7	-1.4	-6.1	3.7
CN(C)c1ccc2c(c1[N+](=O)[O-])Cc1ccccc1-2	/	/	/	/	-8.2	/
CCOC(=O)C(C)On1c(-c2ccccc2)nc2ccc([N+](=O)[O-])cc21 (stereo unspecified)	8.5	-6.1	2.4	-0.5	3.9	5.3
CCN(CC)C1=C(Cl)C(=O)C(Cl)C12OCCO2 (stereo unspecified)	8.0	-21.7	1.4	1.2	-7.0	9.3
C=CCC1(CC=C)CCCN1C(=O)Cn1nnnc1CN(C)C(C)C	2.9	/	5.7	0.2	1.1	1.2
CCOC(=O)/C(C#N)=C1/C=CN(Cc2ccccc2)C=N1	1.9	-3.8	4.7	-4.5	-3.3	4.1

Screens: PubChem, several laboratories
